Assay in all cases: NCI-60 one-dose screen, 48 h (100 = growth as untreated, 0 = no growth, -100 = all killed)
One assay relates to NCI-H23 lung. As to conditions: 10 µM unless noted.
Another assay concerns NCI-H226 lung. The following applies: 10 µM unless noted.
In another assay the test system is NCI-H322M lung. As to conditions: 10 µM unless noted.
The subject of another assay is HOP-62 NSCLC. The following applies: 10 µM unless noted.
A further assay has as its system NCI-H460 lung. As to conditions: 10 µM unless noted.
For the next assay, the system named is NCI-H522 lung. The following applies: 10 µM unless noted.
A further assay has as its system A549/ATCC NSCLC. As to conditions: 10 µM unless noted.
A further assay concerns 786-0 renal. As to conditions: 10 µM unless noted.
Another assay relates to COLO 205 colon. As to conditions: 10 µM unless noted.
The subject of the next assay is DU-145 prostate. As to conditions: 10 µM unless noted.
For another assay, the system named is K-562 leukemia. As to conditions: 10 µM unless noted.
A further assay has as its system MALME-3M melanoma. As to conditions: 10 µM unless noted.
For the next assay, the system named is MDA-MB-231 breast. As to conditions: 10 µM unless noted.
The subject of another assay is RXF 393 renal. The following applies: 10 µM unless noted.
For the next assay, the system named is SF-268 CNS. As to conditions: 10 µM unless noted.
In the next assay the test system is SF-295 CNS. The following applies: 10 µM unless noted.
Another assay concerns SF-539 CNS. The following applies: 10 µM unless noted.
For a further assay, the system named is UACC-257 melanoma. As to conditions: 10 µM unless noted.
The next assay has as its system HOP-92 NSCLC. The following applies: 10 µM.
Another assay has as its system M14 melanoma. The following applies: 10 µM unless noted.

SMILES strings stand for the structures. About 83,000 compounds went through this panel and 20% of them were active in at least one assay; those are over-represented in the sample as a whole.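 Single-dose data. Exposure time 48 hours. Values below 10 considered active.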 Unmarked numbers belong to inactive results. Active and inactive are the calls of the source.

For the compound `CCN(CC)CCn1c2ccc(O)cc2c2sc3cc(OC)ccc3c(=O)c21`, the growth with NCI-H23 lung is 28.5%; in the assay with NCI-H226 lung, 72.6%; with NCI-H322M lung, 26.2%; with HOP-62 NSCLC, 26.2%; in the assay on NCI-H460 lung, 1.49% (active); in the assay on NCI-H522 lung, 30.1%. For the same compound, the growth in the assay on A549/ATCC NSCLC is 13.2%; with 786-0 renal it was 33.3%; with COLO 205 colon, 17.9%; in the assay with DU-145 prostate, 17.2%; with K-562 leukemia, -34.8% (active); in the assay on MALME-3M melanoma, 28.2%. For the same compound, the growth with MDA-MB-231 breast is 31.6%; in the assay on RXF 393 renal, 35%; in the assay with SF-268 CNS, 48.1%; in the assay with SF-295 CNS, 13.9%; with SF-539 CNS it was -74.4% (active); in the assay on UACC-257 melanoma, 80%.
In the case of `Cc1nc2ncc(-c3ccc4ncnc(NCc5ccccc5)c4c3)cc2[nH]1`, the growth was 67.6% in the assay on NCI-H23 lung; 64.6% in the assay on NCI-H226 lung; 65.7% in the assay with NCI-H322M lung; 38.9% with HOP-62 NSCLC; 89.2% with NCI-H460 lung; 17.4% in the assay with HOP-92 NSCLC. For the same compound, the growth in the assay with A549/ATCC NSCLC is 77.5%; in the assay on 786-0 renal, 48.3%; in the assay on COLO 205 colon it was 84.4%; with DU-145 prostate, 27.4%; with K-562 leukemia it was 84.2%; in the assay on MALME-3M melanoma, 63.4%. For the same compound, the growth was 24.4% in the assay on MDA-MB-231 breast; -18.1% (active) in the assay with RXF 393 renal; 37.6% in the assay on SF-268 CNS; 61.5% with SF-295 CNS; 60.6% with SF-539 CNS; 75.7% with UACC-257 melanoma. The growth in the assay on M14 melanoma is 81.4%.
Regarding `C#CC(=O)N(c1ccc(OC)cc1OC)C(C(=O)NCC(=O)OCC)c1cccs1` (centres undefined), the growth is -54.7% (active) in the assay with NCI-H23 lung; 93.3% in the assay with NCI-H226 lung; 94.4% in the assay on NCI-H322M lung; 102% in the assay on HOP-62 NSCLC; 82.2% with NCI-H460 lung; -72.2% (active) in the assay on NCI-H522 lung. In addition, the growth was 94.4% with A549/ATCC NSCLC; -75.2% (active) with 786-0 renal; 35% in the assay on COLO 205 colon; 33.2% in the assay on DU-145 prostate; 3.23% (active) in the assay with K-562 leukemia; -61.8% (active) with MALME-3M melanoma. Also, the growth with MDA-MB-231 breast was 22.4%; in the assay on RXF 393 renal, 56.5%; in the assay on SF-268 CNS, -23.1% (active); in the assay on SF-295 CNS, -67.9% (active); in the assay with SF-539 CNS, -86% (active); in the assay on UACC-257 melanoma, 86.6%.
For the compound `Oc1ccc(CSc2nnc(-c3ccc(Cl)cc3)n2-c2ccccc2)c2cccnc12`, the growth in the assay on NCI-H23 lung is 31.2%; with NCI-H226 lung it was 50.9%; in the assay with NCI-H322M lung, 41.6%; in the assay with HOP-62 NSCLC it was 16.9%; with NCI-H460 lung, 2.03% (active); in the assay on NCI-H522 lung, 36.4%. For the same compound, the growth in the assay on A549/ATCC NSCLC was 26%; in the assay on 786-0 renal it was 44.2%; in the assay on COLO 205 colon, 88.9%; in the assay on DU-145 prostate it was 38.8%; with K-562 leukemia, 22.1%; in the assay with MALME-3M melanoma it was 29.6%. The growth in the assay on MDA-MB-231 breast was 58.5%; with RXF 393 renal, 56.3%; in the assay with SF-268 CNS it was 30.7%; in the assay with SF-295 CNS, 4.65% (active); with SF-539 CNS, 22%; in the assay with UACC-257 melanoma, 29.3%.
As for `O=C(Nc1ccc2c(ccn2Cc2ccccn2)c1)c1cnccn1`, the growth is 97% with NCI-H23 lung; 88.3% with NCI-H226 lung; 106% with NCI-H322M lung; 72.7% with HOP-62 NSCLC; 105% in the assay on NCI-H460 lung; 91.4% in the assay on HOP-92 NSCLC. The growth with A549/ATCC NSCLC was 86.1%; in the assay with 786-0 renal it was 87.6%; in the assay on COLO 205 colon it was 120%; with DU-145 prostate it was 95.6%; with K-562 leukemia, 107%; in the assay with MALME-3M melanoma, 106%. In addition, the growth with MDA-MB-231 breast is 86.7%; with RXF 393 renal it was 47.8%; in the assay on SF-268 CNS, 84.1%; with SF-295 CNS it was 97.5%; in the assay on SF-539 CNS, 96.4%; in the assay with UACC-257 melanoma, 102%. The growth in the assay on M14 melanoma is 106%.
On to `CC(C)(C)CC(C)(C)n1nnnc1C(Nc1nccs1)c1cc2cccc3ccc4cccc1c4c32` (centres undefined), for which the growth with NCI-H23 lung is 102%; with NCI-H226 lung, 3.26% (active); in the assay on NCI-H322M lung, 93.9%; with HOP-62 NSCLC it was 89%; with NCI-H460 lung, 103%; in the assay on NCI-H522 lung it was 96.8%. Also, the growth is 107% with A549/ATCC NSCLC; 102% with 786-0 renal; 114% in the assay with COLO 205 colon; 107% in the assay on DU-145 prostate; 111% with K-562 leukemia; 94% in the assay on MALME-3M melanoma. Also, the growth in the assay with MDA-MB-231 breast is 97.2%; in the assay with RXF 393 renal it was 119%; with SF-268 CNS, 94.8%; in the assay on SF-295 CNS, 94.9%; in the assay with SF-539 CNS, 92.7%; in the assay on UACC-257 melanoma, 104%.
Turning to `CCCn1cnc2c(c1=N)C(c1ccc(OC)cc1)c1sc3c(CC)cccc3c1O2` (centres undefined), the growth with NCI-H23 lung was 18.9%; in the assay with NCI-H226 lung, 57%; with NCI-H322M lung, 37.6%; with HOP-62 NSCLC it was 38.8%; in the assay on NCI-H460 lung it was 10.1%; with NCI-H522 lung, -14.3% (active). Also, the growth is 40.6% in the assay with A549/ATCC NSCLC; 32.3% in the assay on 786-0 renal; 13.9% in the assay on COLO 205 colon; 16.7% in the assay with DU-145 prostate; 13.1% in the assay on K-562 leukemia; 53.5% with MALME-3M melanoma. Besides, the growth in the assay with MDA-MB-231 breast is 29.1%; with RXF 393 renal, -13.3% (active); in the assay on SF-268 CNS it was 45.1%; in the assay on SF-295 CNS it was -18.1% (active); with SF-539 CNS, -22% (active); in the assay with UACC-257 melanoma, 81.9%.
Turning to `O=C1CC(=O)N2CSCN(C(c3ccccc3)c3nc4ncncc4[nH]3)C2=N1` (centres undefined), the growth with NCI-H23 lung was 99.7%; with NCI-H226 lung it was 107%; in the assay with NCI-H322M lung, 106%; with HOP-62 NSCLC, 96.8%; with NCI-H460 lung, 112%; with NCI-H522 lung, 93.9%. The growth was 105% with A549/ATCC NSCLC; 104% in the assay with 786-0 renal; 114% in the assay with COLO 205 colon; 110% with DU-145 prostate; 102% with K-562 leukemia; 80.5% in the assay on MALME-3M melanoma. The growth in the assay with MDA-MB-231 breast was 101%; in the assay on RXF 393 renal, 105%; with SF-268 CNS it was 103%; in the assay on SF-295 CNS, 99.1%; in the assay on SF-539 CNS, 99.1%; with UACC-257 melanoma, 108%.
`CC1(COc2ccc3ncc(C#Cc4cncc(C(=O)Nc5cccc(C(F)(F)F)c5)c4)n3n2)COC1`: the growth in the assay with NCI-H23 lung is 60.9%; in the assay with NCI-H226 lung, 25%; in the assay with NCI-H322M lung, 95.9%; in the assay on HOP-62 NSCLC, 63.7%; in the assay with NCI-H460 lung it was 85.4%; in the assay with NCI-H522 lung, 75.5%. The growth in the assay with A549/ATCC NSCLC was 88.3%; in the assay with 786-0 renal, 97.9%; with COLO 205 colon, 80.7%; in the assay with DU-145 prostate it was 91.1%; with K-562 leukemia it was 47.8%; in the assay on MALME-3M melanoma, 71.1%. The growth in the assay on MDA-MB-231 breast is 44.5%; with RXF 393 renal, -4.67% (active); in the assay with SF-268 CNS, 76.1%; with SF-295 CNS, 79.6%; with SF-539 CNS, 60.1%; with UACC-257 melanoma it was 98.1%.
